Consider 13 compounds from PubChem BioAssay.

Assay [1] in a line: HepG2 liver cancer cell viability effects, profiling panel, resazurin fluorescence, 24 h, PK04 Diversity Set (AID 1172). Also: test concentration not given here. The settings on record: higher = more signal.
Assay [2] in a line: basal S. cerevisiae growth modulation, no modifier, primary screen, OD600, strain BY4716, 24 h, basal condition (AID 1173). Conditions: OD600, 24 h, higher = more signal, called active from +8 up or from −8 down.
A short description of assay [3]: MM1S myeloma cell viability, profiling panel, resazurin fluorescence, basal, 24 h, PK04 Diversity Set (AID 1174).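 Also: MM1S multiple myeloma cell line; test concentration not given here.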 The settings on record: higher = more signal, called active from +8 up or from −8 down. (In general: The colour change of resazurin is a common sign of viable cells or microbes.)
Assay [4] has as its target Dihydroorotate dehydrogenase (quinone), mitochondrial (Plasmodium falciparum (isolate 3D7)) (UniProt Q08210). Nature of the assay: PfDHODH enzyme inhibitors, primary screen, biochemical, C-terminal His tag, absorbance 600 nm (AID 1175).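 Also: recombinant parasite enzyme with a five histidine tag at its C terminus; test concentration not given here.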 Conditions: DCIP absorbance 600 nm, higher = more signal, called active from +8 up or from −8 down.
Assay [5] is described as follows: P. aeruginosa biofilm formation inhibitors, primary screen, strain PAO1, LB-PBS medium, absorbance 600 nm (AID 1176). Also: test concentration not given here. Conditions: P. aeruginosa PAO1 growth/biofilm, A600, 12 h; higher = more signal.
Assay [6] is described as follows: S. cerevisiae RM11-1a growth modifiers, primary screen, strain RM11-1a, OD600, basal, 24 h (AID 1177).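 Also: cultures grown under basal conditions with no added stressor; test concentration not given here.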 Conditions: OD600, 24 h, higher = more signal, called active from +8 up or from −8 down.
The nature of assay [7]: E. coli acrAB mutant growth effects, primary screen, E. coli filamentation inducers, strain DRC39, OD650, 24 h (AID 1178).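 Also: growth measured as culture turbidity by optical density at 650 nm; test concentration not given here.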 Conditions: higher = more signal, called active from +8 up or from −8 down.
Assay [8] is described as follows: E. coli acrAB mutant growth effects, primary screen, E. coli filamentation inducers, strain DRC39, OD650, 48 h (AID 1179).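 Also: screen aims at cell division blockers that make cells filament.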 The settings on record: E. coli DRC39 delta-acrAB growth, higher = more signal, called active from +8 up or from −8 down.
A short description of assay [9]: RPMI8226 myeloma cell viability, profiling panel, resazurin fluorescence, basal, 24 h, PK04 Diversity Set (AID 1180).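 Also: RPMI8826 multiple myeloma cell line at 5000 cells per well; test concentration not given here.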 Conditions: higher = more signal.
The target of assay [10] is E3 ubiquitin-protein ligase XIAP (Homo sapiens) (UniProt P98170). Kind of assay: XIAP binders, primary screen, biophysical, small-molecule microarray, fluorescence 635 nm (AID 1181).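 Also: score merges 667 nm emission and signal to noise over triplicate slides.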 Conditions: small-molecule microarray binding, higher = more signal.
Sequence of E3 ubiquitin-protein ligase XIAP (Homo sapiens) (P98170 whole entry, looked up): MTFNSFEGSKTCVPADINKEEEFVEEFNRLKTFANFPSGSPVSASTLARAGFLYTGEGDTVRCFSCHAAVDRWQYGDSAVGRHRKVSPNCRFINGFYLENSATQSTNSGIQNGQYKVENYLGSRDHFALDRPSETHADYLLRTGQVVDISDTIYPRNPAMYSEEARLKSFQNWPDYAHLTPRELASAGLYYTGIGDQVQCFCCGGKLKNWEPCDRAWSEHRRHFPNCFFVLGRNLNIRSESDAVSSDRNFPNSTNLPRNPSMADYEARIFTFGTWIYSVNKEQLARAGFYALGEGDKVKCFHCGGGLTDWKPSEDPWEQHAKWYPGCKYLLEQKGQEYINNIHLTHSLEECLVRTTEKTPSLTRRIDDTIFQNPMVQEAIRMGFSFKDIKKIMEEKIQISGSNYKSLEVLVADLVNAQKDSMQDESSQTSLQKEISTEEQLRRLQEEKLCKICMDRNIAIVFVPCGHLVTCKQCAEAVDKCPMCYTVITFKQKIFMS

Calls of active or inactive are those of the source. Unless noted, no rule for the calls is given here.

Sequence of Dihydroorotate dehydrogenase (quinone), mitochondrial (Plasmodium falciparum (isolate 3D7)) (Q08210 whole entry, looked up): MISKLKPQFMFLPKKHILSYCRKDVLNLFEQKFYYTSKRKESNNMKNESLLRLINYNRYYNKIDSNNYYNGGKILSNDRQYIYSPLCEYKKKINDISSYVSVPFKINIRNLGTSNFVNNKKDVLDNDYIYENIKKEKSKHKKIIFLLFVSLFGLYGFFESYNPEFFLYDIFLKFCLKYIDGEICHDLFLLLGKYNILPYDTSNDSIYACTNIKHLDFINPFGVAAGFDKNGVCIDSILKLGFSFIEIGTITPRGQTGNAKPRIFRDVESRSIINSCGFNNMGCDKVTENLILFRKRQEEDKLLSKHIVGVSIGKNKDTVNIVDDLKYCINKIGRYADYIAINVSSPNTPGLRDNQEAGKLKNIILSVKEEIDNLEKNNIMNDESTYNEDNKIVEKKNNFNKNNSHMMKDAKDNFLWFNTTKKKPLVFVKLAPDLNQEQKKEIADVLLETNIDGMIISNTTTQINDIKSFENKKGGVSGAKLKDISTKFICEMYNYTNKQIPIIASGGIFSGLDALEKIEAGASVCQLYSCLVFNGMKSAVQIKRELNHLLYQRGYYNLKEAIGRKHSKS

On to `COCC(=C=CC[C@@H](O)c1ccccc1OCCO)C[C@@H](O)c1cc(Cl)cc(Cl)c1O`, for which the z-score was -0.127 in [1]; -2.33 (inactive) in assay [2]; -0.541 (inactive) in assay [3]; 0.26 (inactive) in [5]; 0.216 (inactive) in assay [6]; -0.259 (inactive) in assay [7]. Moreover, the z-score was -0.424 (inactive) in [8] and -0.394 in [9]. In addition, the composite z-score in assay [4] was -1.31 (inactive); in assay [10], -0.0553.

As to `C=CCN1C(=O)[C@@]2(O[C@@H](CCO)[C@H]([Si](C)(C)c3ccc(OC)cc3)[C@H]2C)c2cc(NC(=O)c3ccc(OC)cc3)ccc21`, the z-score was -2.49 in [1]; -1.77 (inactive) in [2]; -3.52 (inactive) in assay [3]; 1.53 (inactive) in assay [5]; 1.69 (inactive) in [6]; 1.22 (inactive) in assay [7]. In addition, the results for the z-score in assay [8] and in assay [9] were 0.586 (inactive) and -4.92, respectively. In addition, the composite z-score in [4] was -1.21 (inactive); in [10], -0.154.

Take `C#CCN(CC=C(C)C)[C@H](CO)c1ccccc1`: the z-score in assay [1] was 0.0941; in assay [2], -8.3 (active); in assay [3], 0.101 (inactive); in assay [5], -0.635 (inactive); in assay [6], -0.0386 (inactive); in assay [7] it was -0.997 (inactive). Further, the z-score is -1.3 (inactive) in [8] and -0.544 in [9]. Besides, the figures for the composite z-score in assay [4] and in [10] were -2.54 (inactive) and -0.165, respectively.

For `O=C1NC(=O)C2C1C=CC(C(O)C(c1ccccc1)c1ccccc1)N2Nc1ccc(Cl)cc1Cl` (stereo not given), the z-score in [1] was -2.23; in assay [2] it was -2.63 (inactive); in [3] it was -1.05 (inactive); in assay [5], 0.599 (inactive); in assay [6], 1.17 (inactive); in [7], -0.659 (inactive). Also, the z-score in assay [8] was -0.712 (inactive); in assay [9], -1.62. The composite z-score in assay [4] is 0.125 (inactive); in assay [10], 0.236.

For `C=CCNC(=O)[C@H]1[C@@H]2C(=O)O[C@@H](c3ccccc3)[C@@H](c3ccccc3)N2[C@@H](c2ccc(OCCO)cc2)[C@]12C(=O)Nc1ccc(C#CC3=CCCCC3)cc12`, the z-score in assay [1] was 0.735; in assay [2] it was 2.06 (inactive); in assay [3], -1.21 (inactive); in [5], 0.269 (inactive); in [6], 2.97 (inactive); in [7], 0.0358 (inactive). In addition, the z-score in assay [8] is -0.198 (inactive); in [9], -2.77. For the same compound, the composite z-score in assay [4] was 0.472 (inactive); in assay [10], 0.0435.

Take `CCCCCCC#C[Si](O[C@H](c1ccccc1)c1cn([C@H](CO)Cc2ccccc2)nn1)(C(C)C)C(C)C`: the z-score in assay [1] is 1.13; in assay [2], -1.93 (inactive); in assay [3] it was 0.389 (inactive); in assay [5] it was 0.395 (inactive); in assay [6], -0.297 (inactive); in [7], 0.953 (inactive). In addition, the results for the z-score in assay [8] and in [9] were 1.57 (inactive) and 0.881, respectively. Moreover, the composite z-score is -3.69 (inactive) in assay [4] and -0.157 in assay [10].

Turning to `CC1CC/C=C\[C@H]2OC34C=CCN(C(C)(C)C)C(=O)[C@H]3N(CCCCCCO)C(=O)[C@@H]4C2C(=O)O1` (stereo not given in full), the z-score was -0.0231 in assay [1]; -0.51 (inactive) in [2]; -1.72 (inactive) in [3]; -0.401 (inactive) in assay [5]; 0.0296 (inactive) in assay [6]; 0.504 (inactive) in assay [7]. Also, the z-score in assay [8] was 0.749 (inactive); in assay [9], -1.14. Moreover, the composite z-score in assay [4] was -1.07 (inactive); in assay [10], 0.191.

Turning to `O=C1[C@H]2C=C(Br)[C@H](C[C@@H]2OCCCCO)[C@@]12CO2`, the z-score was -0.312 in [1]; -0.172 (inactive) in [2]; -0.718 (inactive) in assay [3]; 0.13 (inactive) in assay [5]; 0.614 (inactive) in assay [6]; -0.649 (inactive) in assay [7]. Further, the z-score in assay [8] was -0.808 (inactive); in assay [9], -0.133. For the same compound, the composite z-score in assay [4] was 0.228 (inactive); in assay [10] it was -0.0749.

On to `CCc1oc(CC[C@@H](CO)NC(=O)NCCn2cc(C3(O)CCCCC3)nn2)c(C(=O)OC)c1C(=O)OC`, for which the z-score in [1] is -0.676; in [2], -1.16 (inactive); in [3], -0.658 (inactive); in assay [5] it was -0.109 (inactive); in [6], -0.298 (inactive); in assay [7], -0.247 (inactive). Also, the z-score in assay [8] was -0.64 (inactive); in [9], -0.626. Moreover, the values for the composite z-score in assay [4] and in assay [10] were -0.32 (inactive) and -0.0078, respectively.

`O=C1c2ccccc2[C@@]2(Cc3ccccc3N(CCN3CCOCC3)C2=O)[C@H](c2ccc(CO)cc2)N1Cc1ccccc1`: the z-score in assay [1] was -0.864; in [2], -0.187 (inactive); in assay [3] it was 0.757 (inactive); in [5], 0.168 (inactive); in assay [6] it was 0.167 (inactive); in assay [7], 0.839 (inactive). Further, the z-score in [8] is 1.61 (inactive); in assay [9], 0.386. Also, the composite z-score is -4.94 (inactive) in assay [4] and -0.278 in assay [10].

Take `COCCOC(=O)N1C(=O)[C@@]2(c3cc(C#CC4(O)CCCCCC4)ccc31)[C@H](c1ccc(O)cc1)N1[C@H](c3ccccc3)[C@H](c3ccccc3)OC(=O)[C@H]1[C@@H]2C(=O)Nc1nc2ccccc2s1`: the z-score was -0.181 in [1]; -0.213 (inactive) in assay [2]; 0.0851 (inactive) in assay [3]; 0.51 (inactive) in assay [5]; 0.443 (inactive) in [6]; -0.239 (inactive) in assay [7]. The z-score was 0.208 (inactive) in assay [8] and -0.815 in assay [9]. Moreover, the composite z-score in assay [4] was 0.811 (inactive); in [10] it was 0.0679.

Take `CCC(CC)C(O)C1C=CC2C(=O)N(C)C(=O)C2N1Nc1ccccc1` (stereo not given): the z-score is -0.138 in assay [1]; -0.692 (inactive) in assay [2]; -0.193 (inactive) in assay [3]; 1.12 (inactive) in [5]; -0.0874 (inactive) in assay [6]; -0.53 (inactive) in [7]. Also, the z-score is -0.662 (inactive) in [8] and 0.257 in assay [9]. Besides, the composite z-score is -0.546 (inactive) in assay [4] and 0.661 in assay [10].

Turning to `CN(C)C(=O)[C@@]1(Cc2ccccc2)N=C(c2ccc(OCCCO)cc2)O[C@H]1c1ccccc1N=[N+]=[N-]`, the z-score in assay [1] was -0.697; in assay [2], -1.27 (inactive); in [3] it was -3.56 (inactive); in assay [5] it was 0.0533 (inactive); in [6] it was -0.0844 (inactive); in [7], 0.754 (inactive). The z-score is 0.579 (inactive) in [8] and -5.06 in assay [9]. Further, the composite z-score in [4] is 0.2 (inactive); in assay [10], 0.15.
